Measured values published in PubChem BioAssay (NCATS).
Values without a mark were called inactive. Inconclusive results are not listed. Entries that show only a call come without a potency. Active and inactive are the calls of the source. Unless noted, calls follow the shape of the dose curve; as a rule, active = well fitted curve in the direction sought with a large enough effect; inconclusive = small, poorly fitted or top-dose-only effect, or another doubt; inactive = no such curve, though single readings can be large; an effect the other way counts as inactive or inconclusive.

Assays:
[1] = biological target: Beta-2 adrenergic receptor (Homo sapiens) (UniProt P07550); assay: qHTS validation assay of beta-arrestin-biased ligands of beta2-adrenergic receptor (AID 485366)
Procedure, shortened: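 Agonism was measured as beta-arrestin recruitment to recombinant beta2-AR, releasing tTA to drive luciferase. Cells were exposed for 18 hr at 37 degrees C to a series up to 46 microM. %Activity from corrected luminescence gave concentration-response curves.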

[2] = biological target: ATP-dependent 6-phosphofructokinase (Trypanosoma brucei brucei) (UniProt O15648); assay: qHTS Validation Assay to Find Inhibitors of T. brucei phosphofructokinase (AID 485368)
Sequence of ATP-dependent 6-phosphofructokinase (Trypanosoma brucei brucei) (O15648 whole entry, looked up): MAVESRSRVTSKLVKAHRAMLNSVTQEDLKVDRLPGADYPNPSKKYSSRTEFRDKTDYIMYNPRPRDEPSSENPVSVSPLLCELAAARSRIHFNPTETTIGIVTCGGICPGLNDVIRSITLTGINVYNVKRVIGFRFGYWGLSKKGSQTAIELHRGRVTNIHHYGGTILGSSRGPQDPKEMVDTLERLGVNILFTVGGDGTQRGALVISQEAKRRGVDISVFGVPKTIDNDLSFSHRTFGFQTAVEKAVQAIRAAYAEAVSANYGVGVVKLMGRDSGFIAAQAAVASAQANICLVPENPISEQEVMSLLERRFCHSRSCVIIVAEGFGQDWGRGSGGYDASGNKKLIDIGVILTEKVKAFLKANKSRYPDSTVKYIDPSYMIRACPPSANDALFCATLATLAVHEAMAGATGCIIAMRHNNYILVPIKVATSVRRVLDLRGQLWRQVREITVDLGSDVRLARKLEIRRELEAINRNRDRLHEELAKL
Procedure, shortened: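 ADP-Glo luminescence, two-step: residual ATP depleted, then ADP converted to ATP for luciferase. Enzyme 1.25 nM, F6P 0.5 mM, ATP 0.1 mM, pH 8.0 TEA buffer, 45 min RT. Curves fitted and classed by quality and efficacy.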

[3] = Quantitative high throughput screen for delayed death inhibitors of the malarial parasite plastid, 96 hour incubation (AID 488745);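 also: luciferase-expressing P. falciparum in erythrocytes at 2% hematocrit and 0.1% parasitemia; series mostly up to about 29 µM; nearly all actives have a fitted effect of over 70% in size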
Procedure, shortened: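 Readout is firefly luciferase luminescence from an integrated reporter in P. falciparum; lower signal marks inhibited growth. Cultures at 2% hematocrit and 0.1% parasitemia were treated with compound across two generations (96 h, 37 C, 5% CO2).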

[4] = biological target: Thioredoxin reductase 1, cytoplasmic (Rattus norvegicus) (UniProt O89049); assay: qHTS Assay for Substrates of Mammalian Selenoprotein Thioredoxin Reductase 1 (TrxR1) (AID 488772);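 also: series mostly up to about 57 µM; a drop in NADPH fluorescence below the no-compound background marks a TrxR1 substrate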
Sequence of Thioredoxin reductase 1, cytoplasmic (Rattus norvegicus) (O89049 whole entry, looked up): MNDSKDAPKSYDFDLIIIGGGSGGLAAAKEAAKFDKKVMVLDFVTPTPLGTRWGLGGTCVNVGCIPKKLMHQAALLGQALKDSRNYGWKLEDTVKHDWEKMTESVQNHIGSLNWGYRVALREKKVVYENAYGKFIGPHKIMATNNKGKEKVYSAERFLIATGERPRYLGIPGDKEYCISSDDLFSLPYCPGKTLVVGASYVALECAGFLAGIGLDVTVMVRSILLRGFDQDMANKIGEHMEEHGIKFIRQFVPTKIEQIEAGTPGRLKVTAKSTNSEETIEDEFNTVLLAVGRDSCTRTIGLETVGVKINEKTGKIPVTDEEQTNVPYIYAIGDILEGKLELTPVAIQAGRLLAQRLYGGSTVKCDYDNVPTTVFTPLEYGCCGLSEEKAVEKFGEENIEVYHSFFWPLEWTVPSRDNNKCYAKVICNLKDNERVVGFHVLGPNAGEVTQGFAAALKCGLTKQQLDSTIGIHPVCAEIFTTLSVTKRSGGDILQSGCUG
Procedure, shortened: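 In this dual-purpose format, potential substrates are identified from the first fluorescence read after selenite addition, not from the 8-minute delta. Rat enzyme is preincubated with NADPH and then with compound at ~22 deg C.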

[5] = biological target: M-phase phosphoprotein 8 (Homo sapiens) (UniProt Q99549); assay: qHTS Validation Assay for Inhibitors for MPP8 Chromodomain Interactions with Methylated Histone Tails (AID 488949); also: nearly all actives have a fitted effect of over 55% in size; also: potency is read from the fitted curve at half-maximal effect
Procedure, shortened: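 MPP8 (50 nM) was preincubated with biotinylated H3(1-18)K9me3 peptide (50 nM) in PBS pH 7.4, 0.01% Tween-20 for 30 min at room temperature, then with compounds for 30 min; binding was detected by AlphaScreen.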

[6] = biological target: Chromobox protein homolog 1 (Homo sapiens) (UniProt P83916); assay: qHTS Validation Assay for Inhibitors of HP1-beta Chromodomain Interactions with Methylated Histone Tails (AID 488953); also: nearly all actives have a fitted effect of over 50% in size; also: potency is read from the fitted curve at half-maximal effect
Sequence of Chromobox protein homolog 1 (Homo sapiens) (P83916 whole entry, looked up): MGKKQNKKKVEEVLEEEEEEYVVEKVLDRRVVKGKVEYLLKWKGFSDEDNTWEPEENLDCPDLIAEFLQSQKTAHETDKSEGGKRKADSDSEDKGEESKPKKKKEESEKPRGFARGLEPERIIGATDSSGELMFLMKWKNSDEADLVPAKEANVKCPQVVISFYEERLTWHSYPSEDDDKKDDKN
Procedure, shortened: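 Disruption of preformed HP1-beta:H3K9me3 peptide complexes (both 50 nM, PBS pH 7.4 with 0.01% Tween-20) is measured by AlphaScreen after 30 min compound exposure at room temperature, using streptavidin donor and nickel chelate acceptor beads at 10 ug/mL final.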

[7] = biological target: Methanococcus maripaludis chaperonin (MmCpn) (UniProt Q6LX38); assay: High-Throughput Screening for Modulators of Cytosolic Chaperonin Activity: MmCpn Primary Screen (AID 488978);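 also: 50 nM MmCpn enzyme hydrolysing 30 µM ATP at 37 °C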
Sequence of Methanococcus maripaludis chaperonin (MmCpn) (Q6LX38 1-543): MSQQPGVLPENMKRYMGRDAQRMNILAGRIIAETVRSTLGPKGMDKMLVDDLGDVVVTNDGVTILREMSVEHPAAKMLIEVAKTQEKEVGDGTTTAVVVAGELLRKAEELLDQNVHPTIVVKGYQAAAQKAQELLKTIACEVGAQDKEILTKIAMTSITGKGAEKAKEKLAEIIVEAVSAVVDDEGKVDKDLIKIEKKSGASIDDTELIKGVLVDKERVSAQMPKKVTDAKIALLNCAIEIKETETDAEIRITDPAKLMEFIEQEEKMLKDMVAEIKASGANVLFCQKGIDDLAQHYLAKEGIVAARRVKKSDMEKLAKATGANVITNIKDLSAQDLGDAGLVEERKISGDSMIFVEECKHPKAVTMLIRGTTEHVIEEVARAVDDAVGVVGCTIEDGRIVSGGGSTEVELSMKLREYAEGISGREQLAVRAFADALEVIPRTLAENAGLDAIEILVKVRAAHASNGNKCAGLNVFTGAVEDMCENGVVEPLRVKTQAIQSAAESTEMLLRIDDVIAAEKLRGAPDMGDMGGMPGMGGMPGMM
Procedure, shortened: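 MmCpn (50 nM final) was preincubated with compound 5 min at RT, then 30 uM ATP (final) was added and the reaction ran 10 min at 37C. ADP produced was detected by Transcreener HTRF (ex 320 nm; em 590/665 nm).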

[8] = biological target: Transient receptor potential cation channel subfamily V member 1 (Homo sapiens) (UniProt Q8NER1); assay: HTS Assay for Compounds that Act as Enhancers of the Vanilloid Receptor 1 (AID 488979)
Procedure, shortened: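 TRPV1-expressing cells loaded with Fluo-8 calcium dye; compounds added and calcium influx read kinetically for 3 min (agonist phase), then capsaicin at EC20 added and read 2 min more for enhancement. Fluorescence ex 480/em 520 nm.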

[9] = biological target: Thyrotropin receptor (Homo sapiens) (UniProt P16473); assay: qHTS Assay for Antagonists of the Thyroid Stimulating Hormone Receptor (AID 488980); also: series mostly up to about 58 µM
Procedure, shortened: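 HEK293 cells transfected with human TSHR, suspended in HEPES-buffered HBSS with 70 uM RO 20-1724, were treated with compounds plus TSH at EC80 (4 nM final). cAMP was measured by competitive HTRF (cryptate anti-cAMP antibody, cAMP-d2 acceptor).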

[10] = biological target: D(1A) dopamine receptor (Homo sapiens) (UniProt P21728); assay: HTS Assay for Allosteric Agonists of the Human D1 Dopamine Receptor: Primary Screen for Potentiators (AID 488982)
Sequence of D(1A) dopamine receptor (Homo sapiens) (P21728 whole entry, looked up): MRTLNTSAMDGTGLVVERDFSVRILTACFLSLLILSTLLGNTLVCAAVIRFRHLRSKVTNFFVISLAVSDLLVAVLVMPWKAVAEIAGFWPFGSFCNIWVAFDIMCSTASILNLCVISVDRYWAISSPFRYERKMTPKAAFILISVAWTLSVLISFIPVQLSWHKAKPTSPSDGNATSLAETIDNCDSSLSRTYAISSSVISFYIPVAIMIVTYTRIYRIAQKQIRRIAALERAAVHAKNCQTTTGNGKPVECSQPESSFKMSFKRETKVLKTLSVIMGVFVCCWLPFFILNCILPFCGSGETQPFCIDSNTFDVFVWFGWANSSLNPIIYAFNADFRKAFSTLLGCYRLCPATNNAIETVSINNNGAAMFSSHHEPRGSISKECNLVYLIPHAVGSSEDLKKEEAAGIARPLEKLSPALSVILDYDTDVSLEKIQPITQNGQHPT
Procedure, shortened: (§1)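 Tetracycline-induced HEK293 T-REx cells force-coupled to calcium signalling were incubated overnight at 30 C and dye-loaded at room temperature. Calcium flux over 180 s after compound addition flagged agonists; a further 180 s read after EC20 dopamine flagged potentiators.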

[11] = biological target: D(1A) dopamine receptor (Homo sapiens) (UniProt P21728); assay: HTS Assay for Allosteric Agonists of the Human D1 Dopamine Receptor: Primary Screen for Antagonists (AID 488983);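 also: calcium flux response to an EC80 dopamine challenge measured with no-wash dye; nearly all actives have a fitted effect of over 65% in size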
Procedure, shortened: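 Kinetic fluorescence at 1 cycle/sec tracked intracellular calcium in force-coupled, tetracycline-inducible HEK293 T-REx D1 cells. Loss of response to an EC80 dopamine dose, given 180 s after compound, marked antagonists.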

[12] = Validation screen for small molecules that induce genotoxicity in human embryonic kidney (HEK293T) cells expressing luciferase-tagged ELG1 (AID 493106)
Procedure, shortened: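 Cells were dispensed at 2,000 per well, then 23 nL compound or DMSO was pinned in. After 16 hr at 37 °C and 5% CO2, ONE-Glo reagent was added. Luciferase activity was measured following 30 min at room temperature.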

[13] = biological target: ATPase family AAA domain-containing protein 5 (Homo sapiens) (UniProt Q96QE3); assay: Validation screen for small molecules that inhibit ELG1-dependent DNA repair in human embryonic kidney (HEK293T) cells expressing luciferase-tagged ELG1 (AID 493107); also: nearly all actives have a fitted effect of over 70% in size; also: potency is read from the fitted curve at half-maximal effect
Sequence of ATPase family AAA domain-containing protein 5 (Homo sapiens) (Q96QE3 whole entry, looked up, the tested form may be a part): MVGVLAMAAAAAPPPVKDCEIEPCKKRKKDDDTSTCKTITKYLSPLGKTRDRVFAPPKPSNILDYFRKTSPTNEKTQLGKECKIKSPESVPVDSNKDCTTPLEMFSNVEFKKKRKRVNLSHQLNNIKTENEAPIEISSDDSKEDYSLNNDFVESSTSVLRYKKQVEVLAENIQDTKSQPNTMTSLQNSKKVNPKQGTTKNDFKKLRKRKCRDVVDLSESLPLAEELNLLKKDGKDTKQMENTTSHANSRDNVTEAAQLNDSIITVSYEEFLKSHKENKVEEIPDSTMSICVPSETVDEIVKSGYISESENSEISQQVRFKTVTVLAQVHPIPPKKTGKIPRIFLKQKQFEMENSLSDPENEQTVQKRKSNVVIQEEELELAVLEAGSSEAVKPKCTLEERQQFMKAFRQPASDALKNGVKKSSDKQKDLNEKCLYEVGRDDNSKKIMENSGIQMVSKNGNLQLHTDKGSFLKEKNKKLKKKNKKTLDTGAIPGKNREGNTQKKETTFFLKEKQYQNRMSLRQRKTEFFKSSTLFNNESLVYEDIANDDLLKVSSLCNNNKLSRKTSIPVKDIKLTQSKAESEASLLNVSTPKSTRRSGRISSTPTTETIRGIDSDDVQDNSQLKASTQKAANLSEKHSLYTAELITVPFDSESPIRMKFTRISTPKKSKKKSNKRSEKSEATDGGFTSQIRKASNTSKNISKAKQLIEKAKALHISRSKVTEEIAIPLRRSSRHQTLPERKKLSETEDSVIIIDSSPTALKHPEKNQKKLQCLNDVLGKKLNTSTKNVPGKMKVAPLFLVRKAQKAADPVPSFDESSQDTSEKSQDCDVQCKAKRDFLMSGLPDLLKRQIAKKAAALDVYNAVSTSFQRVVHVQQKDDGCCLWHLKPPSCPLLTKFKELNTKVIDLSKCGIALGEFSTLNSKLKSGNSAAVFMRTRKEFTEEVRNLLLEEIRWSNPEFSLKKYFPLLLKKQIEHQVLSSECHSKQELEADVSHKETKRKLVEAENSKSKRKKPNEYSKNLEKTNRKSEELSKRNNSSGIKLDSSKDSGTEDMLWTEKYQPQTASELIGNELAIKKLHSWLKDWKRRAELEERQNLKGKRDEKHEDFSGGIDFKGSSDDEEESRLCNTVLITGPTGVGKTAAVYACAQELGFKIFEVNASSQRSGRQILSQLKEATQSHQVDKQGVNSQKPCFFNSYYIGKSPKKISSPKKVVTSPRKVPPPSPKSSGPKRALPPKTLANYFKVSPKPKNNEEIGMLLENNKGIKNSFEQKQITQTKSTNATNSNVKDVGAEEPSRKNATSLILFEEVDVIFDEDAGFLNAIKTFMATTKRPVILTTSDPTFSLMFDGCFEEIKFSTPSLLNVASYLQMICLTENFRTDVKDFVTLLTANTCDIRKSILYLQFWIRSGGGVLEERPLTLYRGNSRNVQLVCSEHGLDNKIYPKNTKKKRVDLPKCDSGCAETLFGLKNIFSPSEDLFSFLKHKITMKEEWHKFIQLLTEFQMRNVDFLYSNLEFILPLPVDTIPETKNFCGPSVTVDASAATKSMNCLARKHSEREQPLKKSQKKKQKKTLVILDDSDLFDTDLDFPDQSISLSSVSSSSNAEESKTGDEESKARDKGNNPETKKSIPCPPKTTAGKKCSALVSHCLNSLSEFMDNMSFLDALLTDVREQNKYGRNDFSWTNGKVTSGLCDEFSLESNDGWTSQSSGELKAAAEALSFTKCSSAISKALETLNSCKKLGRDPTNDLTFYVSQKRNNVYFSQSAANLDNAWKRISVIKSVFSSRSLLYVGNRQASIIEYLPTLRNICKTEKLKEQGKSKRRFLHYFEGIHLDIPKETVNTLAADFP
Procedure, shortened: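 Cells are dispensed in 1536-well format, then 5-fluorouridine and compound are pinned in. After a 16 hr incubation at 37 °C and 5% CO2, ONE-Glo is added and luciferase measured on a CCD imager.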

[14] = biological target: Thyrotropin-releasing hormone receptor (Homo sapiens) (UniProt P34981); assay: qHTS for Small Molecule Agonists and Allosteric Enhancers of Human TRH Receptor: Validation Screen for Agonists (AID 493127;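 active = calcium activation more than 3 SD above the typical response in the agonist read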;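 also: intracellular calcium rise by fluo-8 fluorescence before TRH EC20 addition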); conditions: TRH receptor agonist cell assay; at 2 µM; active compounds read high
Sequence of Thyrotropin-releasing hormone receptor (Homo sapiens) (P34981 whole entry, looked up): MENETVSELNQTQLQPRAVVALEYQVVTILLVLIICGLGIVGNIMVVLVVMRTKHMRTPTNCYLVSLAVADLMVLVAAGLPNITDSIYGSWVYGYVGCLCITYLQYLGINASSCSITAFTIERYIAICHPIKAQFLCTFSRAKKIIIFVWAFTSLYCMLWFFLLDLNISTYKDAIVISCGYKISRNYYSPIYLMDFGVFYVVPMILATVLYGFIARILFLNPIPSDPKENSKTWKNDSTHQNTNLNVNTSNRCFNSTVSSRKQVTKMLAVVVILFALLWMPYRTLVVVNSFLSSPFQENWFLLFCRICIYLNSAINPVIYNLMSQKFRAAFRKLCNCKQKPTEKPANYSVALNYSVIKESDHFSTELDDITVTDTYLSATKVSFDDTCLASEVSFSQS
Procedure, shortened: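 Compounds are added by online pintool to dye-loaded TRHR cells while fluorescence is recorded every second. A rise in calcium signal during the agonist read marks activation; a later 10 nM TRH addition (EC20) serves the separate enhancer mode.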

[15] = biological target: Thioredoxin reductase 1, cytoplasmic (Rattus norvegicus) (UniProt O89049); assay: qHTS Assay for Inhibitors of Mammalian Selenoprotein Thioredoxin Reductase 1 (TrxR1) (AID 488773); conditions: Potency: inhibition;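 also: drop in NADPH fluorescence over an 8 min run after selenite addition; series mostly up to about 57 µM; nearly all actives have a fitted effect of over 40% in size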
Procedure, shortened: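 Inhibition is scored from the loss of NADPH fluorescence between first and last reads of an 8-min kinetic run. Selenite (400 uM) was the substrate, added after 15 min compound preincubation at room temperature.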

[16] = biological target: Flap endonuclease 1 (Homo sapiens) (UniProt P39748); assay: qHTS Validation Assay for the Inhibitors of Human Flap endonuclease 1 (FEN1) (AID 488816)
Sequence of Flap endonuclease 1 (Homo sapiens) (P39748 whole entry, looked up): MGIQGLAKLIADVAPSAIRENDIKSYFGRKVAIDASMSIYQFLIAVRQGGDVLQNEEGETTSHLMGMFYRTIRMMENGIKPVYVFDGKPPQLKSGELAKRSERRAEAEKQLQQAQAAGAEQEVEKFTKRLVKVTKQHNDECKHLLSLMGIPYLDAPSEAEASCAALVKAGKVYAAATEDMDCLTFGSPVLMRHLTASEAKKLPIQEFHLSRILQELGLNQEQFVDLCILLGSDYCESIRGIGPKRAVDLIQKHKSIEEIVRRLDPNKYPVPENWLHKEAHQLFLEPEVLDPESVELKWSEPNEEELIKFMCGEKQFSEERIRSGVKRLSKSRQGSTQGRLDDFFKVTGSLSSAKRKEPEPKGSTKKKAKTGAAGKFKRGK
Procedure, shortened: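 Steps: add FEN1 (10 nM reagent) or buffer only; pin compounds; hold 15 min at room temperature; start with substrate, 50 nM final; read at 0 and 15 min; correct, normalize and fit a four-parameter Hill curve.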

[17] = biological target: D(1A) dopamine receptor (Homo sapiens) (UniProt P21728); assay: HTS Assay for Allosteric Agonists of the Human D1 Dopamine Receptor: Primary Screen for Agonists (AID 488981)
Procedure, shortened: as §1

[18] = Quantitative high throughput screen for delayed death inhibitors of the malarial parasite plastid, 48 hour incubation (AID 488752); also: nearly all actives have a fitted effect of over 65% in size
Procedure, shortened: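 First, compound was pinned into RPMI 1640 medium containing 0.5% Albumax. Next, reporter-parasite-infected erythrocytes were added to 2% hematocrit and 0.1% parasitemia. After 48 h at 37 C under 5% CO2, luciferase detection reagent was added and luminescence read.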

[19] = biological target: Tyrosyl-DNA phosphodiesterase 1 (Homo sapiens) (UniProt Q9NUW8); assay: Confirmation Assay for Inhibitors of Tyrosyl-DNA Phosphodiesterase (TDP1) (AID 489007); conditions: recombinant human TDP1 enzymatic activity, dose-response; also: potency is read from the fitted curve at half-maximal effect; nearly all actives have a fitted effect of over 40% in size
Procedure, shortened: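 Compounds are preincubated 15 min at room temperature with 1 nM recombinant human Tdp1. The reaction starts on adding 15 nM FITC-phosphotyrosine DNA substrate, runs 5 min, and is detected by AlphaScreen beads after 10 min.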

Structure (SMILES)	outcome [1]	Potency [2]	Potency [3]	outcome [4]	Potency [5]	Potency [6]	outcome [7]	outcome [8]	outcome [9]	Potency [10]	Potency [11]	Potency [12]	Potency [13]	activation [14] [%]	Potency [15]	Potency [16]	Potency [17]	Potency [18]	Potency [19]
CC(N)=O	inactive	inactive	inactive	inactive	inactive	inactive	inactive	inactive	inactive	inactive	inactive	inactive	inactive	0.25					
O=C(OCCN1CCOCC1)C1(c2ccccc2)CCCCC1	inactive	inactive	inactive	inactive	inactive		inactive	inactive	inactive	inactive	inactive	inactive	inactive	-4.62	inactive	inactive	inactive		
O=C(O)CCC(=O)N1CCCC1C(=O)O (stereo not given)	inactive	inactive	inactive	inactive		inactive	inactive	inactive	inactive	inactive	inactive	inactive	inactive	-0.312	inactive		inactive		
CCCC(=O)NCCc1c2n(c3ccc(OC)cc13)CCCc1ccccc1-2	inactive	inactive		inactive	28.2 µM (active)	35.5 µM (active)	inactive	inactive	inactive	inactive	inactive	inactive		-9.25	inactive	inactive	inactive	inactive	
NC1CONC1=O (stereo not given)	inactive	inactive		inactive	inactive	inactive	inactive	inactive	inactive	inactive	inactive	inactive	inactive		inactive			inactive	
CCCCOC(=O)NS(=O)(=O)c1sc(CC(C)C)cc1-c1ccc(Cn2c(CC)nc3c(C)cc(C)nc32)cc1	inactive	inactive	inactive		inactive		inactive	inactive	inactive	inactive		inactive	8.2 µM (active)	2.25	inactive	inactive	inactive		
N[C@H](C(=O)O)[C@H](Cc1ccccc1)C(=O)O	inactive	inactive		inactive	inactive	inactive	inactive			inactive	inactive	inactive			inactive	inactive	inactive		
NC1CCN(O)C1=O (stereo not given)	inactive		inactive	inactive	inactive	inactive	inactive	inactive	inactive	inactive	inactive	inactive		0.875	inactive	inactive	inactive	inactive	
N#Cc1cc2nc(O)c(O)nc2cc1[N+](=O)[O-]	inactive		inactive	inactive	inactive	inactive	inactive	inactive	inactive	inactive	inactive	inactive	inactive	-2.94	inactive	inactive	inactive	inactive	
CNC(=O)c1cc2c(cn1)[nH]c1ccccc12	inactive	inactive		inactive	inactive		inactive	inactive	inactive	inactive	inactive			0.75	inactive	inactive	inactive		
Cc1nc(N=Nc2ccc(S(=O)(=O)O)cc2S(=O)(=O)O)c(COP(=O)(O)O)c(C=O)c1O	inactive		inactive	inactive	inactive	inactive	inactive	inactive	inactive	inactive	inactive	inactive	inactive	0.938	inactive	inactive	inactive	inactive	7.08 µM (active)
CC1=C(/C=C/C(C)=C/C=C/C(C)=C\C(=O)O)C(C)(C)CCC1	inactive	inactive		inactive	inactive	inactive	inactive	inactive		inactive	inactive	inactive		0.75		inactive	inactive		
C=CCNc1ncnc2ccc(Br)cc12	inactive	inactive		inactive	inactive	inactive	inactive			inactive	inactive	inactive	7.3 µM (active)		inactive		inactive		
